Data taken from PubChem BioAssay (EPA / NIEHS).
Active and inactive are the calls of the source. The calls were made as follows: active = hit-call score of the fitted dose curve at least 0.9, where 1 is the maximum; inconclusive = response in the unintended direction; inactive = score below 0.9.

assay: Tanguay_ZF_120hpf_ActivityScore_legacy: (Legacy) Oregon State University Tanguay Lab 120 Hour Post-fertilization zebrafish Assay Score for Activity (AID 2283742);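 as to AC50: dechorionated Tropical 5D wild-type zebrafish embryos held singly per well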
Procedure, shortened: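 Binary scoring of mortality and morphology by brightfield at 24 and 120 hpf, summarised into one activity score from 18 components relative to DMSO. Wild-type Tropical 5D zebrafish, chorion removed at 4 hpf, static exposure 6–120 hpf, 28 °C.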

Row | SMILES | outcome | AC50
1 | CCCCNC(=O)n1c(NC(=O)OC)nc2ccccc21 | inactive | –
2 | Oc1ccccc1-c1ccccc1 | – | 45.8 µM (active)
3 | Fc1ccc(Oc2ccnc3cc(Cl)cc(Cl)c23)cc1 | inactive | –
4 | CCCC1COC(Cn2cncn2)(c2ccc(Cl)cc2Cl)O1 (configuration not stated) | – | 42.8 µM (active)
5 | CCOC(=O)CC(SP(=S)(OC)OC)C(=O)OCC (configuration not stated) | – | 29.2 µM (active)
6 | CNC(=O)ON=CC(C)(C)SC | – | 0.00317 µM (active)
7 | CN(C)C(=S)SSC(=S)N(C)C | – | 9.8 µM (active)
8 | N#Cc1nn(-c2c(Cl)cc(C(F)(F)F)cc2Cl)c(N)c1S(=O)C(F)(F)F (configuration not stated) | inactive | –
9 | CON(C)C(=O)Nc1ccc(Cl)c(Cl)c1 | inactive | –
10 | Cc1ccc(-c2c(Cl)nc(C#N)n2S(=O)(=O)N(C)C)cc1 | – | 2.27 µM (active)
11 | COP(N)(=O)SC (configuration not stated) | inactive | –
12 | CCNc1nc(Cl)nc(NCC)n1 | inactive | –
13 | O=C(Nc1ccccc1)Nc1ccnc(Cl)c1 | – | 38.6 µM (active)
14 | CNC(=S)S | inactive | –
15 | CCOP(=S)(OCC)SCn1c(=O)oc2cc(Cl)ccc21 | inactive | –
16 | Cc1c(F)c(F)c(COC(=O)C2C(/C=C(\Cl)C(F)(F)F)C2(C)C)c(F)c1F (configuration not stated) | – | 20.9 µM (active)
17 | CS/C(C)=N/OC(=O)N(C)SN(C)C(=O)O/N=C(\C)SC | inactive | –
18 | CC(C)C1(C)N=C(c2nc3ccccc3cc2C(=O)O)NC1=O (configuration not stated) | inactive | –
19 | CC(Oc1ccc(Cl)cc1Cl)C(=O)O (configuration not stated) | inactive | –
20 | COc1nc(NC(C)C)nc(NC(C)C)n1 | inactive | –
21 | N#Cc1cc(Br)c(O)c(Br)c1 | – | 23.8 µM (active)
22 | CC1=C(C(=O)Nc2ccccc2)SCCO1 | – | 47.7 µM (active)
23 | OC(c1ccc(Cl)cc1)(c1cncnc1)c1ccccc1Cl (configuration not stated) | inactive | –
24 | Cc1cc(Cl)ccc1OCC(=O)O | inactive | –
25 | CCCN(CCC)c1c([N+](=O)[O-])cc(S(N)(=O)=O)cc1[N+](=O)[O-] | inactive | –
26 | CCCCC(CC)COC(=O)c1ccccc1C(=O)OCC(CC)CCCC (configuration not stated) | inactive | –
27 | C=CCC1=C(C)C(OC(=O)C2C(C=C(C)C)C2(C)C)CC1=O (configuration not stated) | inactive | –
